Bioassay records deposited in PubChem by National Center for Advancing Translational Sciences (NCATS).
Sampled rows, rich in hits. Any-hit rate of the full collection: about 8.9%.
SW480 rereplic: inducers of DNA re-replication in SW480 colon cancer cells. SW480 DNA re-replication, Hoechst DNA content imaging, 48 h. Potency, µM (highest dose often 46.1 µM), without a hit: at the top dose re-replication activation, most hits filed as activators. 340,000 tested, 1.8% active; further: potency means the concentration at half of the fitted maximal effect; % of control where 0% means no effect; nearly all actives have a fitted effect of over 55% in size
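First, 250 cells per well were seeded. Next, compound or vehicle (23 nL) was pinned in, plates sat 48 hr at 37 C. Finally Hoechst was added for 40 min before fluorescence scanning.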
DRD3 antagonist: D3 dopamine receptor (human) antagonism; P35462; AID 652054; max response, negative = inhibition, %; D3R cells, DiscoveRx beta-arrestin luminescence, antagonist mode; stronger effect = lower value; 360,000 tested, 2.5% active; in the data active means max response below about -50%; inconclusive means no clear call, values can overlap the other calls; further: on the % scale 0 is the no-effect control and ±100 the full control effect
Target sequence (P35462 whole entry, looked up): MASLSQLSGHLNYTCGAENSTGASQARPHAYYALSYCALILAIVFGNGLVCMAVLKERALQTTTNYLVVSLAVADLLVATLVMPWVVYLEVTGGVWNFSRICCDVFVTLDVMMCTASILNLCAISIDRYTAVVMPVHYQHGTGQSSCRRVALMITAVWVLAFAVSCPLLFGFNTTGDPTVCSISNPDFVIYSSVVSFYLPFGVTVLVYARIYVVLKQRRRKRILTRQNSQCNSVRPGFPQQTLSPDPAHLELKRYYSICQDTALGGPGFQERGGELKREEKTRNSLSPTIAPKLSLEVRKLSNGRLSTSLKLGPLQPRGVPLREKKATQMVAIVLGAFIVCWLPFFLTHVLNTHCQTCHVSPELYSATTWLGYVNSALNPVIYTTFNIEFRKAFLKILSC
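Cells plated overnight at 1500 cells/well, then exposed to library compounds with dopamine controls for 90 minutes at 37 degrees C. DiscoveRx reagent added for 30–60 minutes at room temperature; luminescence read, quantitative HTS format.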
MCF10A rerep: induces DNA re-replication in MCF 10a normal breast cells | MCF 10A DNA re-replication, Hoechst nuclear intensity, 48 h | Potency, µM (top dose mostly 46.1 µM), for the others: top-dose activity, positive = re-replication, hits mostly activators | 350,000 tested, 2.9% active | AID 624296; further: potency means the concentration at half of the fitted maximal effect; % of control where 0% means no effect; nearly all actives have a fitted effect of over 50% in size
D3 ag: activates the human D3 dopamine receptor; D3R DiscoveRx beta-arrestin cells, luminescence, 90 min; max activation, %; AID 652048; 410,000 tested, 0.58% active; P35462; in the data active means max activation above about 30%; further: 0% is about no effect
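Cells at 1500/well, incubated overnight, then treated with pinned compounds (dopamine as control) for 90 min at 37 degrees C. DiscoveRx reagent added for 30 - 60 minutes at room temperature; luminescence read.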
KB-3-1 cytotox: KB-3-1 parental cell cytotoxicity. 400,000 tested, 1.4% active. Potency, µM (top dose mostly 46.1 µM), most hits filed as cytotoxic. AID 1347075. KB-3-1 viability, CellTiter-Glo ATP luminescence, 72 h; further: potency means the concentration at half of the fitted maximal effect; on the % scale 0 is the no-effect control and ±100 the full control effect; nearly all actives have a fitted effect of over 60% in size
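72 h, 37 °C compound treatment of KB-3-1 parental cells; CellTiter-Glo added, 10 min, luminescence read. Data corrected against DMSO-only plates and normalized before curve fitting.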
KB-V1 cytotox: kills drug-selected multidrug resistant KB-V1 cells | KB-V1 MDR cells viability, CellTiter-Glo, 72 h | Potency, µM (highest dose often 46.1 µM), most hits filed as cytotoxic | 400,000 tested, 3.4% active; further: potency means the concentration at half of the fitted maximal effect; on the % scale 0 is the no-effect control and ±100 the full control effect; nearly all actives have a fitted effect of over 60% in size
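Potencies derive from concentration-effect curves fitted to normalized luminescence (CellTiter-Glo) of KB-V1 cells treated for 72 h at 37 degrees C in phenol-red-free DMEM containing 10% FBS.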
An asterisk follows results filed as active; i = inactive; ? = inconclusive; . = no result given; ! = repeats disagree. Unless noted, the call rests on the fitted dose curve; in most records, active means well fitted curve in the direction sought with a large enough effect; inconclusive means small, poorly fitted or top-dose-only effect, or another doubt; inactive means no such curve, though single readings can be large; an effect the other way counts as inactive or inconclusive.

SMILES	SW480 rereplic	DRD3 antagonist	MCF10A rerep	D3 ag	KB-3-1 cytotox	KB-V1 cytotox
CC(C)c1cc(C(=O)N2CCN(C(c3ccccc3)c3ccccc3)CC2)no1	6%	9	6%	0	i	i
Cc1ccc(OCC(O)CN2CCN(c3ccccc3)CC2)cc1 (configuration not stated)	2%	-75*	14%	10	i	i
O=C(Nc1ccc(Cl)cn1)c1cccc(S(=O)(=O)N2CCCC2)c1	-13%	8	5%	8	i	16µM*
Cc1cc(N2CCN(C)CC2)nc2ccc(NC(=S)NCc3cccs3)cc12	?	-9	9.2µM*	-19	i	i
Cc1nc(N2CCC(C)CC2)c2c(C)c(C(=O)Nc3cccc(C(F)(F)F)c3)sc2n1	?	88	21µM*	26	i	i
COc1cccc(CNC(=O)C(C)n2ncn3cccc3c2=O)c1OC (configuration not stated)	.	.	.	-14	i	i
Nc1c(C(=O)Nc2ccccc2)nnn1Cc1ccc(F)cc1Cl	.	.	.	-12	.	.
CN(C(=O)Cn1c(=O)n(CCC(=O)NCc2ccc3c(c2)OCO3)c(=O)c2sccc21)c1ccccc1	.	.	.	7	.	.
CC(=O)N1c2ccc(S(=O)(=O)NCC3CCC(C(=O)Nc4cc(C)ccn4)CC3)cc2CC1C (configuration not stated)	?	6	16%	3	23µM*	i
CCOC(=O)N1CCN(CC(=O)Nc2nc3ccccc3s2)CC1	1%	19	8%	-4	i	12µM*
CN(Cc1ccccc1)c1ccc(/C=C/c2sc3ccccc3[n+]2C)cc1	.	.	.	.	?	i
COc1cc(OC)c(OC)cc1/C=C/c1cc(C(F)(F)F)[nH]c(=O)n1	18µM*	7	23µM*	4	?	i
Cc1c(Cl)cccc1NC(=O)c1cnc2sc(N3CCCC3)nn2c1=O	.	.	.	13	.	.
O=C(O)c1ccc(-n2c(/C=C/c3ccccc3)nc3ccccc3c2=O)cc1	-5%	1	-3%	1	i	i
COc1cc(C(=O)NCCc2csc(-c3ccc(Cl)cc3)n2)cc(OC)c1OC	.	.	.	41*	i	?
Cc1cccc(CNC(=O)c2ccc(C)c(-n3c(C)nc4cccnc43)c2)c1	.	.	.	7	i	i
Cn1c(=O)cc(SCC(=O)NCCN2CCN(c3ccccc3F)CC2)c2cc(Cl)ccc21	-1%	-63*	4%	-4	?	i
COc1ccc(NC(=O)N2CCN(c3cccc(C(F)(F)F)c3)CC2)cc1OC	1%	-12	5%	-4	i	13µM*
O=CC(=O)c1ccc(Cl)cc1	.	.	.	.	i	i
COc1ccc(CCNC(=O)c2ccc3c(c2)nc2n3CCOC2)cc1OC	.	.	.	-3	i	i
CCCSc1ncc(Cl)c(C(=O)Nc2ccc(S(=O)(=O)N3CCCCC3C)cc2)n1 (configuration not stated)	.	.	.	-2	.	.
Cc1ccc2oc(-c3cc(NC(=O)c4ccc5c(c4)OCCO5)cc(C)c3O)nc2c1	.	.	.	2	i	i
c1ccc(-c2nnc(CN3CCN(C(c4ccccc4)c4ccccc4)CC3)o2)cc1	2%	-56*	26%	-10	i	i
CCC(=O)Nc1ccc(/C(C)=N/NC(=O)c2c(Br)c(C)nn2C)cc1	12%	-8	10%	5	i	7.3µM*
COc1ccc(CCNC(=O)c2cc(C)nc3c2c(C)nn3-c2ccccc2)cc1OC	.	.	.	-3	i	i
Clc1cccc(CNCCCSc2ncccn2)c1Cl	0%	-70*	9%	-18	i	?
